Data taken from PubChem BioAssay AID2615 (Southern Research Specialized Biocontainment Screening …, 2010).
Calls of active or inactive are those of the source. No rule for the calls is given here.

Experiment: SV40 cytopathic effect inhibition and cytotoxicity, confirmation, SV40 T antigen inhibitor project, BSC cells (AID 2615)
Conditions: BSC cells SV40 infection, CPE inhibition; viability, at 100 µM, stronger effect = lower value

Compound: COc1ccc(CC2NCCc3cc(OC)c(OC)cc32)cc1OC (configuration not stated)
- outcome: inactive
- viability: 201%
